Compound activity as filed in PubChem.
Sampled rows, rich in hits. Any-hit rate of the full collection: about 3.7%.
FEN1 inh = blocks human flap endonuclease 1 | P39748 | Recombinant FEN1 flap cleavage, fluorescence, 15 min | Potency, µM (series often up to 114 µM), hits mostly inhibitors | hit rate 0.35% among 390,000; further: nearly all actives have a fitted effect of over 65% in size
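Read-out was taken twice, immediately and after 15 min, following addition of 50 nM substrate to 10 nM FEN1 that had sat with test compound for 15 min at room temperature. Curves came from a four-parameter Hill model.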
PLK1 PBD block = PLK1 (human) polo-box domain binding inhibition | P53350 | hit rate 2.8% among 360,000 | Potency, µM, most hits filed as inhibitors | Plk1 PBD binding of FITC phosphopeptide, fluorescence polarization | AID 720504; further: series mostly up to about 57 µM; nearly all actives have a fitted effect of over 65% in size
Target sequence (P53350 whole entry, looked up, the tested form may be a part): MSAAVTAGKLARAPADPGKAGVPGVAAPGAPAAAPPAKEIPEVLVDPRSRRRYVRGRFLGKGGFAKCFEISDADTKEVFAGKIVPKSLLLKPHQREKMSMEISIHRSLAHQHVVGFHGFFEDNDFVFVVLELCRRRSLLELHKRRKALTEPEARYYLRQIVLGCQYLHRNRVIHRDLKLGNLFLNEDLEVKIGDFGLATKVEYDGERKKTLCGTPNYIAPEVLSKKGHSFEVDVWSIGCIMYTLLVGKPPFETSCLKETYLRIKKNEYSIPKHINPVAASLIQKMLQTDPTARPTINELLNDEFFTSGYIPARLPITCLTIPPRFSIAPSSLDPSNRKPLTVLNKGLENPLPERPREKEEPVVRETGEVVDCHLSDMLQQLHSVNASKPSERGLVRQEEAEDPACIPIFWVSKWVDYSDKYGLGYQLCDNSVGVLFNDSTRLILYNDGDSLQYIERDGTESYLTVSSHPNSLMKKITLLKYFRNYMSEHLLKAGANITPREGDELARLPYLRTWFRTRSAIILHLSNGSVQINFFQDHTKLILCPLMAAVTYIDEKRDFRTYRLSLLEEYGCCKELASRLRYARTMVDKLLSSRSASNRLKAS
VDR inh = blocks the human vitamin D receptor; AID 504847; hit rate 0.93% among 400,000; VDR-SRC2-3 peptide fluorescence polarization, 2 h; Potency, µM, hits mostly inhibitors
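Fluorescence polarization assay measuring small-molecule disruption of VDR binding to the coregulator peptide SRC2-3. Compounds were pin-transferred (23 nl) into the reagent mix and incubated 2 h at room temperature before reading.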
PI5P4K alpha inh = inhibitors of human PI5P4K alpha; P48426; PI5P4Kalpha enzyme, ADP-Glo luminescence, 60 min; active compounds read low; max response, %; hit rate 1.2% among 330,000; AID 652105; active means max response of -50% or lower; inconclusive means between -30% and -50%; inactive means -30% or higher; further: value at the top dose of about 77 µM
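Luminescence from ADP-Glo served as readout of PI5P4Kalpha activity in a qHTS format. Reaction: enzyme, substrate, compound, ATP at 5 microM final, 60 min at RT.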
TCR activator = T cell receptor activation; primary human leukocytes, anti-CD3, IL-2 HTRF, 48 h; Potency, µM (top dose mostly 9.22 µM), hits mostly activators; 330,000 tested, under 10 active
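Primary human leukocytes were stimulated with a-CD3 beads plus compounds for 48 hr without co-stimulation; secreted IL-2 was quantified by HTRF using a-IL-2-K (europium cryptate) and a-IL-2-d2, excited at 320nm with acceptor emission read at 665nm.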
WRN helicase inh = blocks human WRN helicase. Q14191. WRN helicase unwinding, fluorescent forked duplex, kinetic. Potency, µM (series often up to 114 µM), usual class: inhibitors. hit rate 0.46% among 360,000. AID 651768; further: nearly all actives have a fitted effect of over 55% in size
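Kinetic red-fluorescence monitoring (525/598 nm) tracks WRN helicase activity after 100 nM fluorophore-quencher forked duplex and 2 mM ATP are added to 20 nM enzyme pretreated 15 min at room temperature with compound.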
Large screens that a line does not name were inactive; ! = repeats disagree. Unless noted, the call rests on the fitted dose curve; in most records, active means well fitted curve in the direction sought with a large enough effect; inconclusive means small, poorly fitted or top-dose-only effect, or another doubt; inactive means no such curve, though single readings can be large; an effect the other way counts as inactive or inconclusive.

COc1ccc(OC)c(C(Cc2ccnc3ccccc23)Cc2ccnc3ccccc23)c1	none (no result: PLK1 PBD block, VDR inh, PI5P4K alpha inh, TCR activator, WRN helicase inh)
NS(=O)(=O)c1ccc(CCNC(=O)CSc2nc3ccsc3c(=O)n2Cc2ccccn2)cc1	none (no result: FEN1 inh, VDR inh, TCR activator)
Cc1cc(C(=O)OCC(=O)N2CCOCC2)c2ccccc2n1	PLK1 PBD block 15µM, VDR inh inconclusive
CCN(CC)C(=O)CSc1nc2ccsc2c(=O)n1CCCC(=O)NCCc1ccc(S(N)(=O)=O)cc1	PLK1 PBD block 3.77µM, VDR inh inconclusive
COC(=O)C(N)CS (centres undefined)	VDR inh 18µM (no result: FEN1 inh, PLK1 PBD block, PI5P4K alpha inh, TCR activator, WRN helicase inh)
COc1ccc(C(=O)NCC(=O)OCC(=O)N(C)c2ccccc2)cc1	none
COc1ccccc1CNC(=O)CCNS(=O)(=O)c1cc(Br)cnc1N	PLK1 PBD block 27µM
CSCCC(NC(=O)c1ccoc1C)C(=O)O (centres undefined)	none (no result: PI5P4K alpha inh, TCR activator)
O=C(Nn1c(-c2ccc(Br)cc2)nc2ccccc2c1=O)c1cccnc1	PLK1 PBD block inconclusive, PI5P4K alpha inh -56, WRN helicase inh inconclusive
COc1cccc2c1Oc1ncccc1N(c1ccc(C(=O)NCc3ccccc3Cl)s1)C2	none (no result: PLK1 PBD block, PI5P4K alpha inh, TCR activator, WRN helicase inh)
NC(=O)c1cc2ccc(O)cc2oc1=Nc1ccccc1	PLK1 PBD block 15µM, PI5P4K alpha inh -72
Cc1ccc(NC(=O)C(=O)c2cc(C)n(-c3ccc(F)cc3)c2C)cc1C	none (no result: PLK1 PBD block, PI5P4K alpha inh, TCR activator, WRN helicase inh)
COc1ccc2c(c1)c1c(c(=O)n(-c3cccc(Cl)c3)c(=O)n1CC(=O)NCC1CCCO1)n2C (centres undefined)	none (no result: PLK1 PBD block, PI5P4K alpha inh, TCR activator, WRN helicase inh)
CCN1CCOC(=O)C1CC(=O)Nc1ccc(Br)cc1 (centres undefined)	VDR inh inconclusive (no result: PLK1 PBD block, PI5P4K alpha inh, TCR activator, WRN helicase inh)
c1ccc(Nc2c(-c3c[nH]c4ccccc34)nc3ccccn23)cc1	none (no result: PLK1 PBD block, PI5P4K alpha inh, TCR activator, WRN helicase inh)
Cc1ccc(-c2nnc(Nc3cccc(O)c3)c3ccccc23)cc1S(=O)(=O)N1CCCCC1	none (no result: PLK1 PBD block, PI5P4K alpha inh, TCR activator, WRN helicase inh)
Cc1ccc2nc(/C(C#N)=C\c3ccc(Oc4ccc(C(F)(F)F)cc4[N+](=O)[O-])cc3)[nH]c2c1	WRN helicase inh 56µM
CCOC(=O)c1sc(NC(C)=O)nc1C	PLK1 PBD block 27µM (no result: PI5P4K alpha inh)
NC(=O)c1c(NC(=O)CN2C(=O)CCC2=O)sc2c1CCCCC2	PLK1 PBD block inconclusive
O=c1cc(-c2ccccc2)nc2c(-c3ccccc3)c(C(F)(F)F)[nH]n12	PLK1 PBD block 17µM
O=C(O)c1cc(=O)n(Cc2ccccc2)c(=O)[nH]1	PI5P4K alpha inh inconclusive
Cc1ccc(OC(=O)NC2CCS(=O)(=O)C2)cc1C (centres undefined)	none (no result: PI5P4K alpha inh)
COc1ccc(N2CCN(C(=O)CCS(=O)(=O)c3ccc4c(c3)NC(=O)CO4)CC2)cc1	PLK1 PBD block 24µM
COc1cc2c(cc1OC)-c1c(OC)c(OC)cc3ccnc(c13)C2=O	FEN1 inh 7.9µM
COc1ccc(CN2C(=O)c3cccnc3C2=O)cc1S(=O)(=O)N(C)Cc1ccco1	none
Cc1ccc(C)c(N2CCN(C(=O)c3cc4cc5ccc(C)cc5nc4s3)CC2)c1	none (no result: PLK1 PBD block, PI5P4K alpha inh, TCR activator, WRN helicase inh)
CCOC(=O)C1(Cc2cccc(Cl)c2)CCCN(C(=O)c2ccco2)C1 (centres undefined)	PLK1 PBD block 13µM, VDR inh inconclusive
CC[C@H](C)[C@@H](NC(=O)O[C@H]1C(=O)c2ccc(OC)cc2O[C@@H]1c1ccc2c(c1)OCO2)C(=O)OC	none (no result: FEN1 inh, PLK1 PBD block, PI5P4K alpha inh, TCR activator, WRN helicase inh)
CN(C)c1c(Cl)cc(/C=C/c2ccnc3ccccc23)cc1Br	none (no result: PLK1 PBD block, VDR inh, PI5P4K alpha inh, TCR activator, WRN helicase inh)
C[C@@H](C(=O)Nc1nc(-c2ccccn2)cs1)N1C(=O)C2CCCCC2C1=O (some centres undefined)	PLK1 PBD block 17µM, VDR inh inconclusive, PI5P4K alpha inh -56, WRN helicase inh inconclusive
CCOC(=O)c1sc(=S)n(-c2ccc(OC)cc2)c1N	none
CCOc1ccc(S(=O)(=O)N(CC(=O)N/N=C/c2ccc(-c3ccc([N+](=O)[O-])cc3)o2)c2ccccc2)cc1	PI5P4K alpha inh -67
CSCC[C@H](NC(=O)c1ccc(NC[C@@H](N)CS)cc1-c1ccccc1)C(=O)O	VDR inh 7.9µM (no result: FEN1 inh, PLK1 PBD block, PI5P4K alpha inh, TCR activator, WRN helicase inh)
Cc1ccnc2nc(C(=O)OCC(=O)c3ccc(NC(=O)CC(C)C)cc3)nn12	none
O=C(Oc1nsnc1N1CCOCC1)c1ccccc1	PLK1 PBD block 24µM (no result: PI5P4K alpha inh, TCR activator)
COc1ccccc1-n1c(C)cc(SC)c(C(C)=O)c1=S	none
CCCCN(Cc1cc2ccccc2[nH]c1=O)C(=O)c1cccc(Cl)c1	none (no result: PLK1 PBD block, PI5P4K alpha inh, TCR activator, WRN helicase inh)
Cc1cc2nccc(C)c2cc1C	none (no result: PLK1 PBD block, VDR inh, PI5P4K alpha inh, TCR activator, WRN helicase inh)
